This is part of a sample that, as a whole, favours compounds with a hit. Of some 79,000 tested, about 15% had one in any assay. A number with no mark means an inactive call. Active and inactive are the calls of the source. No stated cut-off is given here; in the data, active means growth inhibition above about 70%; inactive means the rest. Where a SMILES comes first, the peptide text is derived from it. [ ]: non-standard residue; d: D form. ξ: configuration not given here. ξP = O=C(O)C1CCCN1
Key:
[1] = NCI Yeast Anticancer Drug Screen. Data for the rad50 strain (AID 155);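 further: 0% = growth of vehicle-only cultures of the same strain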; settings: S. cerevisiae rad50 strain growth inhibition; at 50.0 µM; stronger effect = higher value
How it was run: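 Vehicle-treated cultures provide the reference for the growth inhibition reported for compound-exposed, repair-deficient yeast.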

[2] = NCI Yeast Anticancer Drug Screen. Data for the mec2-1 strain (AID 157); settings: S. cerevisiae mec2-1 strain, at 50.0 µM, stronger effect = higher value
How it was run: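 Test agents were screened against the mec2-1 yeast strain, with defined DNA repair or cell cycle alteration. Growth was scored as inhibition against vehicle-only controls.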

[3] = NCI Yeast Anticancer Drug Screen. Data for the sgs1 mgt1 strain (AID 161);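 further: 0% = growth of cultures given vehicle only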; settings: S. cerevisiae sgs1 mgt1 strain, at 50.0 µM, stronger effect = higher value
How it was run: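 Test agents were incubated with a DNA-repair-mutant yeast strain. Growth was then read and compared against vehicle-treated controls.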

[4] = NCI Yeast Anticancer Drug Screen. Data for the cln2 rad14 strain (AID 165);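 further: 0% = growth equal to vehicle treated cultures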; settings: S. cerevisiae cln2 rad14 strain, at 50.0 µM, stronger effect = higher value
How it was run: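 Growth of compound-exposed yeast (cln2 rad14 genotype) measured and expressed as inhibition relative to vehicle.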

[5] = NCI Yeast Anticancer Drug Screen. Data for the bub3 strain (AID 167); settings: S. cerevisiae bub3 mutant strain, at 50.0 µM, stronger effect = higher value
How it was run: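 Mutant yeast screening strain plus compound; vehicle-treated cultures serve as the 0% inhibition reference.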

[6] = NCI Yeast Anticancer Drug Screen. Data for the mlh1 rad18 strain (AID 175); settings: S. cerevisiae mlh1 rad18 strain growth inhibition; at 50.0 µM; stronger effect = higher value
How it was run: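 In this whole-cell yeast screen, a strain with altered DNA damage repair is challenged with compound, and its growth is measured against matched vehicle-treated controls.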

Row | SMILES | growth inhibition [1] | growth inhibition [2] | growth inhibition [3] | growth inhibition [4] | growth inhibition [5] | growth inhibition [6]
1 | CCOC(=O)c1ccc(NP(=O)(Nc2ccc(C(=O)OCC)cc2)c2ccc(N)cc2)cc1 | -5.65% | -17.4% | -2.25% | -65.7% | 0.85% | 4.25%
2 | N#C/C=C/c1cccc(Cl)c1 | 39.1% | 7.9% | 1.9% | 14.3% | 14.3% | 16.9%
3 | COc1ccc(/C(=N\O)c2nccc3cc(OC)c(OC)cc23)cc1OC | 35.8% | 14.2% | 27.9% | 9% | -2.95% | 18.4%
4 | CC(=O)Nc1cccc2[nH]c(=O)c3ccccc3c12 | 3.4% | -6.4% | -5.8% | -19.3% | -16.9% | 4.55%
5 | Cc1ccc(-n2cnc3c(Cl)ncnc32)cc1[N+](=O)[O-] | -4.05% | 12.3% | 15.1% | -45% | 1.65% | 10.9%
6 | O/N=C(/Cc1ccccc1)CC(O)(C(F)(F)F)C(F)(F)F | 90.8% (active) | 89.5% (active) | 87% (active) | 85.8% (active) | 86.7% (active) | 94.3% (active)
7 | N#C/C1=C(\N)CCSSSC1 | 30.8% | 25.9% | 17.4% | 21.3% | 9.5% | -0.2%
8 | CC(/C=N/NC1=NCCCCN1)=N\NC1=NCCCCN1 | -4.95% | -16% | -15.6% | 8.8% | -10.6% | -16.4%
9 | Nc1cc(=O)[nH]c(NCCCC(N)C(=O)O)n1 (configuration not stated) | 5.95% | 8.8% | 6.55% | -15.7% | 0.85% | 8.9%
10 | Cc1cc2c(cc1N)C(C)(C)CCC2(C)C | -4.65% | -18.2% | 10.2% | -24.9% | -11.8% | -18.1%
11 | COC(=O)C1(C(=O)OC)C2CCCCC21 (configuration not stated) | 4.65% | 9.3% | -6.6% | 12.8% | -13.9% | 7.1%
12 | CCC(Cc1cnc2nc(N)nc(N)c2n1)c1ccc(C(=O)NC(CCC(=O)O)C(=O)O)cc1 (configuration not stated) | -9.3% | 18.9% | 1.8% | -12.2% | -22.8% | -14.5%
13 | Cc1cccc(CC(CC(=O)O)C(=O)O)c1 (configuration not stated) | 4.85% | 9.45% | -1.85% | 11.6% | -2.45% | 1.4%
14 | OCc1c(CO)c(-c2ccc(Cl)cc2)n2c1CCC2 | 29.4% | -15% | 8.4% | 29.2% | -6.35% | 34.5%
15 | NCC(=O)N1CCCC1C(=O)NCC(=O)NCC(=O)O (configuration not stated) (H-G[ξP]GG-OH) | 11.6% | 0.95% | 4.8% | -32% | -16.9% | 3.15%
16 | CC(=O)N1c2ccccc2S(=O)(=O)c2ccccc21 | 1.6% | 12.7% | 0.75% | -15.9% | 2.05% | 0.25%
17 | NCc1cnccn1 | -7.05% | 10.6% | -4.65% | 8.45% | 1.1% | -1.85%
18 | CCCCCC/C(=C\c1ccc(O)cc1)C(=O)O | 17.6% | 36.1% | 32.8% | 47.9% | 39.6% | 41.8%
19 | O=C(NCCN1CCOCC1)c1ccc(I)cc1 | 31.8% | 28.9% | 45% | 38.4% | 32.1% | 43.3%
20 | CNCCCCCCNc1cc(OC)cc2cccnc12 | 45% | 18.7% | 56% | 7.05% | 23.1% | 58.8%
21 | NC(CC1C=CC=CC1)C(=O)O (configuration not stated) | 0.6% | 3.15% | 8.35% | -6% | -4.05% | -4.85%

Row | SMILES | growth inhibition [1] | growth inhibition [2] | growth inhibition [3] | growth inhibition [4] | growth inhibition [5] | growth inhibition [6]
22 | CCCCCCCCCCCCOC1OC(COC(C)=O)C(OC(C)=O)C(OC(C)=O)C1OC(C)=O (configuration not stated) (tested in a mixture with another compound) | -7.9% | -15.4% | -15.6% | -22.2% | -2.45% | -14.4%
23 | COc1ccc(C(C)c2cc3c(cc2OCCO)OCO3)cc1 (configuration not stated) | 8.35% | 6.7% | 44.3% | 18.1% | 41.8% | 45.7%
24 | CN(C)/N=N/c1nc2c(c(=O)n(C)c(=O)n2C)n1CC(O)CO (configuration not stated) | 11.4% | 29% | 22.1% | -2.85% | 2% | 27.1%
25 | C/C(N=NC(=S)N1CC(C)OC(C)C1)=C1\C=CC=CN1O (configuration not stated) | -7.3% | -2.15% | 11.8% | 12.3% | 13.8% | 8.85%
26 | NC(=O)C(Br)Cc1cccc(Cl)c1 (configuration not stated) | 29.6% | 11.2% | 13.4% | 2.05% | 17.9% | 14.4%
27 | CN(C)CCN=C1Nc2ccccc2C(=S)N2CSCC12 (configuration not stated) | -0.75% | 17.1% | -10.4% | -2.05% | 5.85% | 11.9%
28 | CC(O)c1nc2c3ccccc3ccc2n1C (configuration not stated) | -6.15% | -0.2% | -6.45% | -42.6% | -1.25% | -8.6%
29 | CCOC(=O)C1NC(=O)C(C(=O)OCC)C1C(C)C (configuration not stated) | 9.45% | 20.9% | 0.35% | -8.25% | -4.05% | -9.05%
30 | CCCCCCCCCCCCCCCCCCN=C=O | -23.6% | -45.8% | -17.8% | -10.8% | -31.8% | -39%
31 | CN(C)CCNC1c2ccccc2-c2ccccc21 | -15.1% | -22.6% | 3.35% | -0.9% | 10.2% | -9%
32 | CCCCCN(CCOC(=O)c1ccc([N+](=O)[O-])cc1)CCOC(=O)c1ccc([N+](=O)[O-])cc1 | 7.5% | 4.7% | 7.25% | 7.8% | -2.6% | 7.45%
33 | CCCC(=O)Nc1ccc(OCC)cc1 | -9.5% | -4.1% | -11.8% | -49.5% | -18.8% | -16.6%
34 | CC12CCC(Cl)(CC1O)C2(C)C (configuration not stated) | 1.9% | 11.6% | 1.15% | 2.05% | -6.9% | -1.05%
35 | O=c1cnc2c(ccc3ccccc32)[nH]1 | -2.7% | -20.8% | -16.1% | 6.55% | 8.4% | -5.95%
36 | CC(C)/C=N/N(CCOC(=O)Nc1cccc2ccccc12)C(=O)Nc1cccc2ccccc12 | -4.95% | -15.1% | 1.75% | -19.8% | -8.15% | 14.8%
37 | Cc1cc(S(=O)(=O)Nc2nc(N)nc(N(C)C)n2)c(S)cc1Cl | 1.4% | -17.2% | -3.5% | 1.9% | -46% | 15.1%
38 | O=Nc1ccc(Br)cc1 | -8.2% | 0.35% | -11.7% | 5.8% | 13.1% | -7.5%
39 | COc1ccc(C2CC(=O)C(C(=O)OC3CCCCC3)C2c2ccc(OC)cc2)cc1 (configuration not stated) | 13.9% | 16.2% | 15.8% | 28.1% | -3.25% | 19.5%
40 | S=c1sc2c(Cl)ncnc2n1-c1ccccc1 | 1.55% | 24.4% | 13.2% | 11.8% | 9.7% | 5.6%
41 | C=C(CN(C)C)C(=O)c1ccccc1OC | 35.7% | 30.1% | 44.8% | -25.9% | 35.3% | 18.8%
42 | CCN1CCCC(C#N)(c2ccccc2)CC1 (configuration not stated) | 14.1% | 7.45% | 14.5% | 8.9% | 3.2% | -4.1%
